Results taken from PubChem BioAssay AID1159580 (chemical genetic matrix, 2015).
Where “and” joins values, the source holds several entries; their conditions need not be identical. Equal values may be shown once. About 2,000 (36%) of roughly 5,500 compounds were called active. Inconclusive results (about 18%) are left out. No stated cut-off is given here; in the data, active means normalized growth mostly below about 0.91 (no sharp cut-off); inconclusive means no clear call, values can overlap the other calls; inactive means mostly above about 0.92. Some of the results follow.

Assay: chemical genetic growth profiling, strain panel (AID 1159580);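 further: tested at 20 µM; growth read once vehicle control cultures reached saturation at 30 °C; 1 = growth at the plate median or of vehicle wells; lower values mean less growth of the strain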
Settings: S. cerevisiae deletion strains, growth OD

Measured: normalized growth

COc1ccc(C2Sc3ccccc3N(CCN(C)C)C(=O)C2OC(C)=O)cc1 (stereo not given)
inactive: locus YAL013W, strain DEP1, hits give low values 1 | locus YAL021C, strain ccr4, hits give low values 0.985 | locus YAL026C, strain drs2, hits give low values 0.969 | locus YAL030W, strain snc1, hits give low values 0.986 | locus YBL061C, strain skt5, hits give low values 0.987 | locus YBR009C, strain hhf1, hits give low values 1.01 | locus YBR021W, strain FUR4, hits give low values 1.04 | locus YBR023C, strain chs3, hits give low values 0.988 | locus YBR171W, strain sec66, hits give low values 0.966 | locus YBR229C, strain ROT2, hits give low values 1.01 | locus YBR231C, strain swc5, hits give low values 0.919 | locus YBR279W, strain paf1, hits give low values 0.977 | locus YCL011C, strain gbp2, hits give low values 0.971 | locus YCL016C, strain dcc1, hits give low values 0.999 | locus YCL029C, strain bik1, hits give low values 1.03 | locus YCL069W, strain vba3, hits give low values 0.975 | locus YCR088W, strain abp1, hits give low values 0.979 | locus YDL005C, strain med2, hits give low values 0.953 | locus YDL035C, strain GPR1, hits give low values 1.02 | locus YDL040C, strain nat1, hits give low values 0.975 | locus YDL074C, strain BRE1, hits give low values 1.04 | locus YDL101C, strain DUN1, hits give low values 1.01 | locus YDL134C, strain PPH21, hits give low values 1.01 | locus YDL185W, strain tfp1, hits give low values 1.04 | locus YDL192W, strain arf1, hits give low values 1.04 | locus YDR001C, strain nth1, hits give low values 0.949 | locus YDR069C, strain doa4, hits give low values 0.963 | locus YDR101C, strain arx1, hits give low values 1.03 | locus YDR137W, strain rgp1, hits give low values 1.01 | locus YDR150W, strain NUM1, hits give low values 1.01 | locus YDR159W, strain sac3, hits give low values 0.981 | locus YDR162C, strain NBP2, hits give low values 1.01 | locus YDR195W, strain ref2 0.923 | locus YDR297W, strain sur2, hits give low values 0.989 | locus YDR318W, strain mcm21, hits give low values 1.03 | locus YDR334W, strain swr1, hits give low values 0.917 | locus YDR335W, strain msn5, hits give low values 0.943 | locus YDR388W, hits give low values 1.03 | locus YDR392W, strain spt3, hits give low values 1.02 | locus YDR502C, strain sam2, hits give low values 1.03 | locus YEL003W, strain gim4, hits give low values 0.978 | locus YEL037C, strain rad23, hits give low values 0.97 | locus YEL061C, strain CIN8 (second series), hits give low values 0.943 | locus YEL061C, strain CIN8, hits give low values 1.01 | locus YER015W, strain faa2, hits give low values 0.962 | locus YER016W, strain bim1, hits give low values 0.993 | locus YER110C, hits give low values 1.05 | locus YER111C, strain swi4, hits give low values 0.953 | locus YER155C, strain BEM2 (second series), hits give low values 0.986 | locus YER155C, strain BEM2, hits give low values 1.01 | locus YER167W, strain BCK2, hits give low values 1.03 | locus YFR010W, strain ubp6, hits give low values 0.938 | locus YGL078C, strain dbp3, hits give low values 1.03 | locus YGL086W, strain mad1, hits give low values 1.02 | locus YGL167C, strain pmr1, hits give low values 1.01 | locus YGL173C, strain kem1, hits give low values 1.01 | locus YGL227W, strain vid30, hits give low values 0.984 | locus YGL240W, strain doc1, hits give low values 0.983 | locus YGL248W, strain PDE1, hits give low values 1.01 | locus YGL253W, strain hxk2, hits give low values 0.959 | locus YGR078C, strain PAC10, hits give low values 1.01 | locus YGR135W, strain pre9, hits give low values 1.02 | locus YGR229C, strain SMI1, hits give low values 1.05 | locus YGR252W, strain gcn5, hits give low values 1.06 | locus YHR013C, strain ard1, hits give low values 0.979 | locus YHR027C, strain rpn1, hits give low values 0.977 | locus YHR030C, strain SLT2, hits give low values 1.01 and 1.04 | locus YHR079C, strain IRE1 (second series), hits give low values 1.03 | locus YHR079C, strain IRE1, hits give low values 1.01 | locus YHR094C, strain hxt1, hits give low values 1.03 | locus YHR129C, strain ARP1, hits give low values 1.01 | locus YHR142W, strain chs7, hits give low values 0.972 | locus YHR200W, strain rpn10, hits give low values 1.04 | locus YIL066C, strain RNR3, hits give low values 1.01 | locus YIL073C, strain SPO22, hits give low values 1.12 | locus YIL125W, strain kgd1, hits give low values 1.03 | locus YIR030C, strain dcg1, hits give low values 1.04 | locus YJL092W, strain hpr5, hits give low values 0.99 | locus YJL095W, strain BCK1 (second series), hits give low values 0.973 | locus YJL095W, strain BCK1, hits give low values 1.03 and 1.01 | locus YJL115W, strain asf1, hits give low values 0.949 | locus YJL129C, strain trk1, hits give low values 0.925 | locus YJL134W, strain LCB3, hits give low values 1 | locus YJL154C, strain vps35, hits give low values 0.982 | locus YJL164C, strain tpk1, hits give low values 0.996 | locus YJL166W, strain qcr8, hits give low values 0.986 | locus YJL168C, strain set2, hits give low values 1.04 | locus YJL187C, strain SWE1 (second series), hits give low values 1.01 | locus YJR066W, strain TOR1, hits give low values 0.942 | locus YJR075W, strain HOC1, hits give low values 1.02
